# Screens: PubChem, National Center for Advancing Translational Sciences (NCATS)
# MCF10A rereplic: A quantitative high throughput screen for small molecules that induce DNA re-replication in MCF 10a normal breast cells. MCF 10A DNA re-replication, Hoechst nuclear intensity, 48 h. Potency, µM (doses to about 46.1 µM), for the others: top-dose activity, positive = re-replication, hits mostly activators. 350,000 compounds, 2.9% hits. AID 624296, 2012; note: % of control where 0% means no effect; nearly all actives have a fitted effect of over 50% in size
# SW480 rerep: A quantitative high throughput screen for small molecules that induce DNA re-replication in SW480 colon adenocarcinoma cells; SW480 DNA re-replication, Hoechst DNA content imaging, 48 h; Potency, µM (top dose mostly 46.1 µM), for inactives: at the top dose re-replication activation, most hits filed as activators; 340,000 compounds, 1.8% hits; AID 624297, 2012; note: % of control where 0% means no effect; nearly all actives have a fitted effect of over 55% in size
#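 Image-based DNA-content assay: after two days of treatment, nuclei were labelled with the DNA dye Hoechst and imaged, and hits were compounds raising the count of nuclei showing high fluorescence intensity.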
# KB-V1 cytotox: qHTS assay for MDR1-selective chemotherapeutics: Primary screen using the drug-selected MDR subline cells KB-V1. KB-V1 MDR cells viability, CellTiter-Glo, 72 h. Potency, µM (top dose mostly 46.1 µM), hits mostly cytotoxic. 400,000 compounds, 3.4% hits; note: % is set by controls: 0 for no effect and ±100 for the full control effect; nearly all actives have a fitted effect of over 60% in size
#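 KB-V1, DMEM (no phenol red) + 10% FBS; cpd pin-transferred, titration series; 72 h, 37 degrees C; CellTiter-Glo, luminescence. Data normalized, curve-fit.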
# KB-3-1 cytotox: qHTS assay for MDR1-selective chemotherapeutics: Primary screen using the parental adenocarcinoma cell KB-3-1; KB-3-1 viability, CellTiter-Glo ATP luminescence, 72 h; 400,000 compounds, 1.4% hits; AID 1347075, 2019; Potency, µM (highest dose often 46.1 µM), most hits filed as cytotoxic; note: % is set by controls: 0 for no effect and ±100 for the full control effect; nearly all actives have a fitted effect of over 60% in size
#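 Cytotoxicity measured as CellTiter-Glo luminescence after 72 h at 37 C. Compound titrations were pinned onto drug-naive KB-3-1 parental adenocarcinoma cells grown in DMEM with 10% FBS, and normalized data fitted to concentration-response curves.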
# TSG101-PTAP inh: qHTS Assay for Iinhibitors of HIV-1 Budding by Blocking the Interaction of PTAP/TSG101; Tumor susceptibility gene 101 protein (Homo sapiens), Q99816; Fluorescence polarization, FITC-PTAP peptide / Tsg101 binding; Potency, µM (titrated, usually from 115 µM), without a hit: at the highest dose activity change, negative = inhibition, hits mostly inhibitors; 340,000 tested, under 10 active; active = well fitted inhibition curve with a large enough effect in the main read-out, with a control signal flat, not every such curve was filed as active; inconclusive = small, poorly fitted or top-dose-only effect, or effect the other way, or a change in a side signal; inactive = no such curve, though single readings can be large or run the other way; note: % of control where 0% means no effect
# Target sequence (Q99816 whole entry, looked up): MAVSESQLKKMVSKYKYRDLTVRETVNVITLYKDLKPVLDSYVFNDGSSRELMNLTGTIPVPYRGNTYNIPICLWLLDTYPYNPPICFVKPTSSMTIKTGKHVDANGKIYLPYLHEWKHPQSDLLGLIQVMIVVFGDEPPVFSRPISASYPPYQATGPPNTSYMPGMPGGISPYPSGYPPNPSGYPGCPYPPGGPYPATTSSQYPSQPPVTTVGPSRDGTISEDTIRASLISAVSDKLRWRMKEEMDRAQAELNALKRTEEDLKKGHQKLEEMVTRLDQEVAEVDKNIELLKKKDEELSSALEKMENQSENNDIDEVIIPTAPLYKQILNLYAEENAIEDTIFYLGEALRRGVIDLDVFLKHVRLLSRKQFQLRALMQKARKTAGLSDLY
#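 Compounds were pin-transferred onto Tsg101 binding domain (10 uM final) in HEPES pH 7.5 buffer, then FITC-PTAP peptide was added at 50 nM final. After 20 min at RT, polarization reported peptide displacement across a qHTS concentration series.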
# PINK1 modulator: A Quantitative High throughput Screen to Identify Chemical Modulators of PINK1 Expression; PINK1 immunofluorescence, high-content cytometry, 24 h; Potency, µM (top dose mostly 76.6 µM), without a hit: top-dose activation (PINK1 increase), most hits filed as activators; 410,000 compounds, 0.2% hits; AID 624263, 2012; active = well fitted activation curve with a large enough effect; inconclusive = small, poorly fitted or top-dose-only effect; cell line not stated here; note: % of control where 0% means no effect; nearly all actives have a fitted effect of over 65% in size
#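 PINK1 protein level read as immunofluorescence by microplate cytometer in a fixed, stained stable cell line after 24 h exposure to five compound concentrations, with CCCP as control.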
# Starred values were filed as active, the others as inactive; i = inactive; ? = inconclusive; . = no result given; [ ] = remark or other dose. Compounds with a hit are over-represented: about 6.8% of the library has one in this group of screens. Unless noted, calls come from the whole dose curve; as a rule, active = well fitted curve in the direction sought with a large enough effect; inconclusive = small, poorly fitted or top-dose-only effect, or another doubt; inactive = no such curve, though single readings can be large; an effect the other way counts as inactive or inconclusive. Potency is the fitted concentration of half-maximal effect.
SMILES,MCF10A rereplic,SW480 rerep,KB-V1 cytotox,KB-3-1 cytotox,TSG101-PTAP inh,PINK1 modulator
CC(=C/c1ccc(C(C)C)cc1)/C=N/NC(=O)c1ccncc1,20.6µM*,-3.8%,i,i,-8.5%,0.6%
COc1ccc(-c2c(C)nc(N)nc2-c2ccc(OCc3ccc(C)cc3)cc2O)cc1OC,?,16.3%,2.31µM*,i,-0.5%,?
CN1CCN(c2nc(NCc3ccco3)nc(N)c2[N+](=O)[O-])CC1,?,13µM*,i,i,-0.2%,-0.4%
O=C(NCc1ccc(N2CCCC2=O)cc1)Nc1cccc(Cl)c1,?,?,16.4µM*,i,-4.4%,.
O=C(Cn1cnc2c(nnn2Cc2ccc(Cl)cc2)c1=O)N1CCCc2ccccc21,11.9%,0.5%,i,i,-7.5%,-5.8%[38.3 µM]
Cc1ccc(C=NNC(=O)c2cc(-c3cccnc3)nc3ccccc23)o1,5.17µM*,7.31µM*,?,?,-14.1%,8.2%
CCOc1ccccc1C1CC(=O)Nc2cc3c(cc21)OCO3 (stereo not given),-2.0%,3.0%,i,i,0.5%,.
CCN(CC)S(=O)(=O)c1cccc(NC(=O)c2cc(-c3cccs3)nn2-c2ccccc2)c1,-47.6%,8.2µM*,3.66µM*,i,1.7%,-2.9%
Cc1cnc(CNc2cc(-c3cccc(C#N)c3)ncn2)cn1,.,.,.,.,.,-0.2%
CCCn1nc(C(=O)Nc2nc(-c3ccccn3)cs2)c2ccccc2c1=O,23.1µM*,-11.4%,i,?,-3.0%,5.9%
COc1ccc2c(c1)c1c(c(=O)n(Cc3ccccc3)c(=O)n1CC(=O)Nc1ccccc1OC)n2C,.,.,i,i,.,1.5%
CN1CCN(C(=O)CCS(=O)(=O)c2cc3c(cc2Cl)NC(=O)CO3)CC1,-2.4%,-6.3%,i,i,-2.1%,-3.3%
CC(C)(C)c1ccc(OCC(=O)Nc2ccc(C(=O)Nc3ccccc3C(=O)O)cc2)cc1,18.4µM*,1.3%,?,i,-4.1%,3.5%
CCN(CC)CCCNc1oc(-c2ccc(OC)cc2)nc1C#N,.,.,.,.,.,-0.8%
Cc1ccccc1CNC(=O)c1cc2cc(S(=O)(=O)N3CCCCC3)ccc2n1C,.,.,.,.,.,2.1%
O=C(c1coc(=O)c(Br)c1)N1CCCc2ccccc21,14.6µM*,1.0%,i,i,-3.5%,3.6%
COc1ccc(-c2nc(CN3CCC(C(=O)N4CCOCC4)CC3)c(C)o2)cc1C,-0.5%,10.3µM*,i,i,2.4%,-1.6%
Cc1ccc(/C=N/NC(=O)CCCOc2ccc(Cl)cc2Cl)cc1[N+](=O)[O-],?,-2.5%,i,?,-2.0%,5.2%
CCc1cccc(C)c1NC(=O)c1cc(S(=O)(=O)N2CCCCCC2)cn1C,.,.,i,i,.,1.9%
Cc1ccc(-n2[nH]c(C)c(/C=N/Nc3ccc([N+](=O)[O-])cc3[N+](=O)[O-])c2=O)cc1,26.5%,?,16.4µM*,?,-3.9%,?
Cc1cc(C(=O)Nc2cccc(-c3nc(CNC(=O)c4ccccc4C(F)(F)F)c(C)o3)c2)c(C)o1,.,.,.,.,.,2.5%
O=C1CCc2cc(S(=O)(=O)Nc3ccc(F)c(Cl)c3)ccc2N1,.,.,i,i,.,.
Cc1ccc(CNc2ncnc3c2cnn3-c2ccccc2)cc1,24.5%,-19.6%,i,i,-2.5%,.
O=C(CCc1ccccc1)Nc1cc2c(cc1Cl)OCCO2,11.8%,-2.9%,20.6µM*,i,-7.4%,-0.2%
CC(C)C(NS(C)(=O)=O)c1nnc2n1CCN(Cc1ccc(C#CC(C)(C)O)cc1)CC2 (stereo not given),.,.,.,.,.,1.1%
SMILES,MCF10A rereplic,SW480 rerep,KB-V1 cytotox,KB-3-1 cytotox,TSG101-PTAP inh,PINK1 modulator
CCc1ccc(NC(=O)CN2CCN(Cc3ccccc3)S2(=O)=O)cc1,.,.,i,i,.,-0.8%
COc1ccc(CCN2C(=O)CN(Cc3ccccc3)CC2=O)cc1OC,3.7%,-4.0%,6.51µM*,i,-2.3%,-2.3%
CCCc1cc(=O)[nH]c2nnc(SCC(=O)Nc3ccc(OC)cc3)n12,.,.,.,.,.,24.6%
Cc1cc(C)n(-c2nc3ccccc3nc2N2CCN(c3cccc(C)c3C)CC2)n1,.,.,i,i,.,0.8%
Cc1ccc(OCCOC(=O)c2cc(S(=O)(=O)N3CCCCC3)ccc2N2CCOCC2)cc1,13.2%,?,2.91µM*,4.61µM*,-1.2%,2.5%
O=C(Nc1cccc(C(F)(F)F)c1)C1CCCN1S(=O)(=O)c1cccc2nsnc12 (stereo not given),.,.,7.31µM*,?,.,-0.2%
C/C(=N\NC(=S)Nc1cccc(C)c1)c1cc2ccccc2o1,14.1µM*,12.7%,i,i,-3.2%,-0.4%
O=C(OC1CCOC1=O)c1ccccc1C(=O)c1ccc(Cl)c([N+](=O)[O-])c1 (stereo not given),4.61µM*,?,i,i,-9.6%,0.3%
Cc1c(Cl)cccc1NC(=O)COC(=O)c1c2c(nc3ccccc13)CCN(Cc1ccccc1)C2,?,?,2.06µM*,?,0.5%,-2.4%
O=C(Nc1cccc(S(=O)(=O)N2CCCCC2)c1)c1ccc([N+](=O)[O-])o1,16.4µM*,6.51µM*,?,?,-1.6%,-1.0%
O=S1(=O)c2ccc(Br)cc2N2CCC[C@H]2CN1Cc1ccccc1,2.59µM*,5.17µM*,5.17µM*,?,-7.7%,4.3%
Cc1cc(C)c(S(=O)(=O)c2ccccc2C)c(Oc2ccccc2)n1,8.9%,-4.4%,20.6µM*,?,2.5%,0.7%
Cn1nccc1C(=O)NC1CCCc2c1cnn2-c1ccc(C(C)(C)C)cc1 (stereo not given),18.4µM*,?,?,?,-1.9%,2.4%
CCOc1ccc(OCc2cccc(C(=O)O)c2)cc1,4.3%,-4.7%,i,i,-5.5%,4.6%[38.3 µM]
COc1ccc(N2C(=O)c3ccccc3NC2c2ccc(OC)c(COc3ccc(NC(C)=O)cc3)c2)cc1 (stereo not given),.,.,i,i,.,2.6%
COc1ccc(Cn2nnnc2CN(Cc2cc3cc(C)ccc3[nH]c2=O)C2CCCC2)cc1,23.1µM*,13.8%,16.4µM*,i,-8.4%,.
CC(Oc1ccc2c(c1)c1ccnc3c4ccccc4c(=O)n2c13)C(=O)NCCN1CCOCC1 (stereo not given),1.64µM*,?,i,i,-1.0%,0.0%
